# PubChem BioAssay (NCI)
# Compounds without any hit were thinned out: in the full panel of roughly 83,000, 20% have a hit.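 The test compound was applied at a single concentration to cells in 96-well plates for 48 hours, and percent growth was recorded.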 A number with no mark means an inactive call. Calls of active or inactive are those of the source. Rule for the calls: active = growth percent below 10; inactive = the rest.
# Legend:
# Assay in all cases: NCI-60 one-dose screen, 48 h (100 = growth as untreated, 0 = no growth, -100 = all killed)
# Conditions in all cases: 10 µM unless noted
# SR leukemia = system: SR leukemia
# RPMI-8226 leukemia = system: RPMI-8226 leukemia
# OVCAR-8 ovarian = system: OVCAR-8 ovarian
# OVCAR-5 ovarian = system: OVCAR-5 ovarian
# OVCAR-4 ovarian = system: OVCAR-4 ovarian
# SK-OV-3 ovarian = system: SK-OV-3 ovarian
# IGROV1 ovarian = system: IGROV1 ovarian
# OVCAR-3 ovarian = system: OVCAR-3 ovarian
# HS 578T breast = system: HS 578T breast
# NCI/ADR-RES ovarian = system: NCI/ADR-RES ovarian
Structure (SMILES),growth (SR leukemia),growth (RPMI-8226 leukemia),growth (OVCAR-8 ovarian),growth (OVCAR-5 ovarian),growth (OVCAR-4 ovarian),growth (SK-OV-3 ovarian),growth (IGROV1 ovarian),growth (OVCAR-3 ovarian),growth (HS 578T breast),growth (NCI/ADR-RES ovarian)
CC(=O)Nc1cccc(Nc2nc(N[C@H](C)c3ccccc3)c3ccccc3n2)c1,-7.47% (active),-20.3% (active),74.8%,70.6%,34.9%,94.8%,51.8%,55.9%,80.5%,–
O=S(=O)(NCCNc1nccc(-n2cnc3ccccc32)n1)c1ccc(Br)cc1,75.1%,79.7%,95.6%,94%,82.2%,99.9%,90.7%,103%,85.7%,97.6%
NC(N)=Nc1ccc(Oc2cccc(NC(N)=Nc3ccc(Br)c(C(F)(F)F)c3)c2)cc1,4.94% (active),45.5%,65.5%,45.1%,58.9%,57%,-16.6% (active),23.5%,34%,–
C#Cc1ccc(C(=O)NCc2ccc(/C=C/C(=O)c3nccn3C)cc2)cc1,4.33% (active),6.86% (active),26.9%,26.8%,39%,50.2%,13.1%,17.8%,22.6%,–
O=C1[C@@H]2Cc3c([nH]c4ccccc34)[C@H](c3c(Cl)cccc3Cl)N2C(=O)CN1C1CCN(CC2CCCCC2)CC1,-0.527% (active),38.4%,88.1%,93.4%,90.2%,123%,58.4%,20.3%,18.7%,–
CC(C)(O)c1cncc(-c2ccc3ncnc(NCc4ccccc4)c3c2)c1,92.2%,84.6%,102%,62.5%,77.3%,110%,34.2%,83.8%,73.2%,–
N#Cc1c(-c2cccs2)cc(-c2cnccn2)nc1SCC(=O)c1ccc(F)cc1,81.3%,97.7%,99.5%,88%,76%,104%,78.1%,118%,94.2%,–
C[C@H]1c2[nH]c3ccccc3c2C[C@H]2C(=O)N(CCCCCCC(=O)NO)CC(=O)N21,30.8%,73.8%,64.5%,80.7%,97.1%,101%,93%,79.9%,66.7%,–
COc1c(N2CC3CCCNC3C2)c(F)cc2c(=O)c(C(=O)N/N=C/c3c[nH]c4ccccc34)cn(C3CC3)c12 (stereo not drawn),-12.2% (active),78.2%,99%,116%,106%,130%,97.9%,103%,110%,104%
CS(=O)(=O)Nc1cc(-c2ccc3ncc(C#N)c(Nc4cccc(Cl)c4F)c3c2)cnc1Cl,1.4% (active),-36.9% (active),10.6%,21.2%,19.1%,-18.2% (active),-43.8% (active),-12.8% (active),-26.6% (active),33.7%
O=C(Cn1cc(-c2ccccc2)nn1)Nc1nc(-c2ccc(Cl)cc2)cs1,98.6%,99.3%,101%,104%,92.7%,94.7%,108%,123%,106%,102%
COc1c(N2CC3CCCNC3C2)c(F)cc2c(=O)c(C(=O)N/N=C/c3ccc(N(C)C)cc3)cn(C3CC3)c12 (stereo not drawn),-33.5% (active),62.9%,87.3%,95.7%,90%,114%,58.9%,51.2%,95.8%,81.6%
C=CCn1c(SCC(=O)Nc2ccc(C(=O)/C=C/c3ccc(Cl)cc3)cc2)nnc1-c1c[nH]c2ccccc12,71.1%,2.66% (active),76.1%,97.3%,66.9%,86.7%,58.1%,84%,91.5%,97.7%
COc1ccc(/C(N)=N/C(N)=N/c2nc3ccccc3s2)cc1,13.4%,43.6%,97.3%,103%,76.5%,99.6%,49.8%,96%,81.3%,35%
COc1cc(-c2ccc3ncnc(NCc4ccccc4)c3c2)cnc1OC,62.1%,34.5%,70.7%,28.9%,65.3%,43.2%,-31.8% (active),43.4%,20%,68.3%
C=C(C=O)[C@@H]1CC[C@]2(C)[C@H](CC=C3[C@H]4[C@@H](C)[C@H](C)CC[C@]4(C(=O)OC)CC[C@]32C)[C@@]1(C)CCC#N,0.262% (active),-11.9% (active),20.1%,2.05% (active),20.1%,69.7%,-2.63% (active),-58.2% (active),-14.4% (active),8.1% (active)
COc1ccc(COc2ccc(/C=C3\C(=O)Nc4ccccc43)cc2OC)cc1,102%,104%,101%,99.9%,99.8%,119%,107%,115%,105%,106%
CCC(CC)N1C(=O)/C(=c2\sc3n(c2=O)NC2C(N=3)N(CC)C(=O)N2CC)c2ccccc21 (stereo not drawn),54.5%,64.7%,81.6%,57.3%,63.6%,95.7%,44.7%,31.5%,73.1%,26.3%
NS(=O)(=O)c1ccc(Nc2nc(SCc3ccccc3)nc3ccccc23)cc1,33.6%,32.8%,60.6%,83.3%,58%,91.3%,90.9%,84.7%,62.2%,102%
C#Cc1nc(C(C)=O)cs1,99.6%,92.5%,105%,107%,105%,93%,101%,112%,104%,103%
O=C(O)c1cn(C2CC2)c2cc(N3CCN(C(=O)CN4C(=O)CSC4=O)CC3)c(F)cc2c1=O,99.3%,126%,105%,99%,86.4%,113%,82.6%,108%,97.7%,108%
C=C=COc1cccc(/C(N)=N/C(N)=N/c2nc3ccccc3s2)c1,6.37% (active),106%,62.8%,83.4%,89.4%,102%,57.7%,100%,59.9%,88.5%
NC(N)=Nc1ccc(Nc2cccc(Oc3ccc(Cl)c(C(F)(F)F)c3)c2)cn1,-49.9% (active),-40.8% (active),27.4%,58.1%,39.8%,56.3%,22.6%,-55% (active),45.4%,80.5%
Cc1ccc(CSc2nc(-c3ccc(Cl)cc3)c(C#N)c(N3CCNCC3)n2)cc1,-10.6% (active),69.4%,92%,99.7%,89.3%,117%,66.8%,82.9%,80.1%,94.5%
O=S(=O)(NCCNc1nccc(-n2cnc3ccccc32)n1)c1ccc(Cl)cc1,96.3%,99.4%,102%,91.7%,95.2%,112%,98.2%,106%,88.1%,97.8%
CCN(CC)CCn1c2ccc(O)cc2c2sc3cc(OC)ccc3c(=O)c21,-13.4% (active),-13.1% (active),19.3%,44.7%,28.2%,74.7%,19.2%,41.8%,63.6%,20.8%
CC1(C)CC[C@]23CC[C@]4(C)[C@H](CC[C@@H]5[C@@]6(C)CCCN(CO)C(C)(C)[C@@H]6CC[C@]54C)[C@H]2[C@H]1OC3,1.43% (active),21.8%,101%,95.9%,85.6%,118%,69%,66.6%,91.3%,101%
